In PubChem BioAssay (Tox21) one finds Potency data, which are given here for 25 compounds.

Records with an inconclusive call do not appear. A number with no mark means an inactive call. Activity calls are given as the source filed them. Unless noted, calls come from the whole dose curve.

A short description of experiment [1]: qHTS assay to identify small molecule agonists of the vitamin D receptor (VDR) signaling pathway - cell viability counter screen (AID 743224; active = well fitted curve in the direction sought with a large enough effect in the repeat runs; an effect the other way counts as inactive or inconclusive; note: nearly all actives have a fitted effect of over 50% in size; note: potency is the fitted concentration of half-maximal effect). Put shortly: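 Viability is measured in the same wells as the VDR-bla reporter assay: after 16 h compound treatment and 2 h substrate loading, CellTiter-Glo is added and luminescence read 30 min later.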
In general terms: Quantitative high-throughput screening tests each substance at several concentrations.

A short description of experiment [2]: qHTS assay to identify small molecule antagonists of the vitamin D receptor (VDR) signaling pathway - cell viability counter screen (AID 743225; active = well fitted curve in the direction sought with a large enough effect in the repeat runs; an effect the other way counts as inactive or inconclusive; note: nearly all actives have a fitted effect of over 50% in size; note: potency is the fitted concentration of half-maximal effect). Put shortly:
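Viability counter screen run in the same wells as the beta-lactamase reporter assay: HEK 293T VDR-UAS-bla cells, 16 h compound exposure at 37C with 3 nM (final) 1-alpha,25-dihydroxyvitamin D3. CellTiter-Glo luminescence, 30 min, room temperature.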

Experiment [3] in a line: qHTS assay to identify small molecule agonists of the NFkB signaling pathway - cell viability counter screen (AID 1159515). Note: series mostly up to about 61 µM; nearly all actives have a fitted effect of over 55% in size. An outline of the steps: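 Multiplexed viability readout: after the 5 hr compound exposure and 1.5 hr FRET substrate step, CellTiter-Glo reagent went into the same NFkB-bla ME-180 wells; ATP luminescence was measured after 30 min at room temperature.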

Experiment [4] can be described thus: qHTS assay to identify small molecule agonists of the endoplasmic reticulum stress response signaling pathway (AID 1159516; active = well fitted activation curve with a large enough effect in the signal ratio in the repeat runs, not every such curve was filed as active; the % refers to the signal ratio). An outline of the steps: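 Tox21 10K library screened in quantitative HTS format on ESRE-bla HeLa cells, a beta-lactamase reporter under ER stress response element control; 5 hr treatment, FRET read.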
Experiment [5] can be described thus: qHTS assay to identify small molecule agonists of the endoplasmic reticulum stress response signaling pathway - cell viability counter screen (AID 1159517). Note: series mostly up to about 61 µM; nearly all actives have a fitted effect of over 50% in size. An outline of the steps:
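CellTiter-Glo was added to wells already read for beta-lactamase FRET, and luminescence was recorded 30 min later. Cells: ESRE-bla HeLa, 1,500 per well, compound exposure 5 hr at 37 C.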

Experiment [6] in a line: qHTS assay to identify small molecule antagonists of the retinoid-related orphan receptor gamma (ROR-gamma) signaling pathway - cell viability counter screen (AID 1159520; active = well fitted curve in the direction sought with a large enough effect in the repeat runs; an effect the other way counts as inactive or inconclusive; note: nearly all actives have a fitted effect of over 50% in size). Put shortly:
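Tet-on ROR gamma CHO cells (1,000/well) were plated 4 hr, given compounds in DMSO for 2 hr at 37 C, then induced with 1 uM final doxycycline for 16 hr. Viability was read as ATP by CellTiter-Glo luminescence after 30 min.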

The nature of experiment [7]: qHTS assay to identify small molecule agonists of the AP-1 signaling pathway - cell viability counter screen (AID 1159525). Note: nearly all actives have a fitted effect of over 55% in size. Note: potency is the fitted concentration of half-maximal effect. An outline of the steps:
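ME-180 AP-1-bla, 2500 cells/well, Opti-MEM + 0.5% dialyzed FBS; overnight 37 °C; cpd 15-pt titration, 5 h 37 °C; CellTiter-Glo 30 min RT; luminescence read; normalised to TOAB and DMSO controls.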

The nature of experiment [8]: qHTS assay to identify small molecule agonists of the AP-1 signaling pathway (AID 1159526). Note: potency is the fitted concentration of half-maximal effect.
Experiment [9] has as its target Retinoic acid receptor RXR-alpha (Homo sapiens) (UniProt P19793). The experiment in a line: qHTS assay to identify small molecule agonists of the RXR signaling pathway (AID 1159527). Note: nearly all actives have a fitted effect of over 35% in size. Note: potency is the fitted concentration of half-maximal effect. An outline of the steps:
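Agonist mode; 9-cis retinoic acid positive control. HEK 293T UAS-bla reporter cells, 2% charcoal-stripped FBS, 16 hr compound exposure at 37 C/5% CO2. LiveBLAzer B/G FRET substrate 2 hr RT; ex 405, em 460/530 nm.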

The target of experiment [10] is Nuclear receptor ROR-gamma (Homo sapiens) (UniProt P51449). As to the kind of experiment: qHTS assay to identify small molecule antagonists of the retinoid-related orphan receptor gamma (ROR-gamma) signaling pathway (AID 1159521; active = well fitted curve in the direction sought with a large enough effect in the repeat runs; an effect the other way counts as inactive or inconclusive; note: nearly all actives have a fitted effect of over 50% in size; note: potency is the fitted concentration of half-maximal effect). An outline of the steps:
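Luminescence readout (ONE-Glo, 30 min RT) after 16 h doxycycline induction; loss of signal scored as antagonism. CHO cells with TET-inducible RORγ and RORE-LUC reporter; compounds added 2 h before 1 uM final doxycycline.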

Sequence of Retinoic acid receptor RXR-alpha (Homo sapiens) (P19793 whole entry, looked up): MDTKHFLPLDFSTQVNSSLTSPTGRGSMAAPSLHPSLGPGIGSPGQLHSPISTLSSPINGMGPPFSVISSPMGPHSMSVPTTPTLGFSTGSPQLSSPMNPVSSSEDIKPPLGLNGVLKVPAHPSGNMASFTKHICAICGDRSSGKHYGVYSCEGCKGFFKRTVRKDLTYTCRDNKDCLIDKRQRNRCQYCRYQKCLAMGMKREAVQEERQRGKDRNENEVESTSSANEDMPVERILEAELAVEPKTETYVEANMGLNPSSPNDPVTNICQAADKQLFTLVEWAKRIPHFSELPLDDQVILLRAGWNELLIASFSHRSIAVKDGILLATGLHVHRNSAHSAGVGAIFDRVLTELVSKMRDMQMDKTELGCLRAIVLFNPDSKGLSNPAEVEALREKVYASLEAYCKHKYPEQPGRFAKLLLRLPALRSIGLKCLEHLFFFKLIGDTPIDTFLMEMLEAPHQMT

In the case of `CNC(=O)CN(CCN(CCN(CC(=O)[O-])CC(=O)NC)CC(=O)[O-])CC(=O)[O-].O.[Gd+3]`, the Potency result in experiment [1], in [2], in [3], in [4], in [5] and in experiment [6] was “inactive” each time. In addition, the Potency result in experiment [7], in experiment [8] and in [9] was “inactive” throughout.

As for `O=C(OCCc1ccccc1)c1ccccc1`, the Potency entry in experiment [1], in experiment [2], in [3], in experiment [4], in experiment [5] and in [6] was “inactive” each time. In addition, the Potency entry in experiment [10] is “inactive”.

For the compound `CC(C)O.CC(C)O.CCOC(=O)/C=C(\C)O.CCOC(=O)/C=C(\C)O.[Ti]`, the Potency entry in experiment [1], in experiment [2], in experiment [3], in [4], in experiment [5] and in experiment [6] was “inactive” in each case. The Potency result in [7], in experiment [8] and in [9] was “inactive” each time.

As to `C[C@H](CCC(=O)O)[C@H]1CC[C@H]2[C@@H]3CC[C@@H]4C[C@H](O)CC[C@]4(C)[C@H]3C[C@H](O)[C@]12C`, the Potency entry in experiment [3], in experiment [4], in experiment [5], in experiment [6] and in [7] was “inactive” each time.

In the case of `O=[N+]([O-])c1ccc2[nH]ncc2c1`, the Potency entry in [1], in experiment [2], in experiment [3], in experiment [4], in experiment [5] and in experiment [6] was “inactive” in each case. In addition, the Potency entry in [7], in experiment [8] and in experiment [9] was “inactive” each time.

Turning to `Cc1ncc(CO)c(C=O)c1O`, the Potency entry in experiment [1], in experiment [2], in experiment [3], in [4], in experiment [5] and in experiment [6] was “inactive” in each case. For the same compound, the Potency result in [7], in [8] and in experiment [9] was “inactive” throughout.

`CCN(CC)CCOC(=O)C(c1ccccc1)C1CCCCC1` (centres undefined): the Potency entry in experiment [1], in experiment [2], in [3], in experiment [4], in experiment [5] and in experiment [6] was “inactive” each time. Besides, the Potency entry in experiment [10] was “inactive”.

For `C=C1[C@H]2CC[C@@H]3[C@H]2C(C)(C)CCC[C@]13C`, the Potency result in [1], in [2], in [3], in experiment [4], in [5] and in experiment [6] was “inactive” each time. The Potency result in [7], in experiment [8] and in experiment [9] was “inactive” throughout.

As to `O=P(O)(OCc1ccccc1)OCc1ccccc1`, the Potency entry in experiment [1], in experiment [3], in experiment [4], in experiment [5], in experiment [6] and in experiment [7] was “inactive” each time. For the same compound, the Potency result in experiment [8] and in [9] was “inactive” in each case.

As to `COCC(C)OC(C)=O` (centres undefined), the Potency entry in [1], in experiment [2], in experiment [3], in [4], in experiment [5] and in [6] was “inactive” each time. For the same compound, the Potency entry in [7], in [8] and in experiment [9] was “inactive” each time.

For `CCCCCCCCCCCC(=O)OC[C@@H](O)[C@H]1OC[C@H](OCCO)[C@H]1OCCO`, the Potency entry in experiment [3], in [4], in [5], in experiment [6], in experiment [7] and in experiment [8] was “inactive” in each case. Besides, the Potency result in [9] was “inactive”.

`CCCCCCCCCc1ccc(OCCOCCO)cc1`: the Potency in [1] was 20.5 µM (active); in experiment [2] it was 18.3 µM (active); in experiment [10] it was 5.11 µM (active). Besides, the Potency result in experiment [3], in [4], in experiment [5] and in experiment [6] was “inactive” throughout.

Consider `CCOc1ccc(O)cc1`, for which the Potency entry in experiment [3], in [4], in experiment [5], in experiment [6], in [7] and in experiment [8] was “inactive” throughout. In [9], the Potency entry is “inactive”.

For `CCCCCCCCCCCCCCOS(=O)(=O)O`, the Potency entry in [3], in experiment [4], in [5] and in [6] was “inactive” each time. The Potency in experiment [7] is 54.9 µM (active).

As for `CCCCO`, the Potency result in experiment [1], in experiment [2], in experiment [3], in experiment [4], in experiment [5] and in experiment [6] was “inactive” each time. Besides, the Potency entry in experiment [7], in [8] and in [9] was “inactive” each time.

For the compound `OC(C#CCN1CCCC1)(c1ccccc1)c1ccccc1`, the Potency entry in experiment [1], in experiment [2], in experiment [3], in [4], in experiment [5] and in [6] was “inactive” each time. Further, the Potency entry in [7] and in experiment [9] was “inactive” in each case. Further, the Potency in [8] is 16.9 µM (active).

Take `O=[N+]([O-])c1ccc(NCCO)c(OCCO)c1`: the Potency result in experiment [1], in experiment [2], in experiment [3], in experiment [4], in experiment [5] and in experiment [6] was “inactive” each time. Further, the Potency result in [7], in [8] and in experiment [9] was “inactive” throughout.

On to `CC(C)(C)Cl`, for which the Potency entry in [2], in experiment [3], in experiment [4], in experiment [5], in experiment [6] and in experiment [7] was “inactive” throughout. Besides, the Potency result in [8] and in experiment [9] was “inactive” each time.

With `COc1cc2nc(Cl)nc(N)c2cc1OC`, the Potency entry in [1], in [2], in experiment [3], in experiment [4], in experiment [5] and in experiment [6] was “inactive” throughout. The Potency entry in experiment [7], in experiment [8] and in experiment [9] was “inactive” in each case.

As to `CC(C)OC(=O)C(C)N(C(=O)c1ccccc1)c1ccc(F)c(Cl)c1` (centres undefined), the Potency result in experiment [1], in experiment [3], in experiment [4], in experiment [5], in experiment [6] and in experiment [7] was “inactive” in each case. Besides, in [8], the Potency result is “inactive”.

Regarding `O=C(O)c1nc(Cl)c(Cl)c(Cl)c1Cl`, the Potency entry in [1], in experiment [3], in experiment [4], in [5], in experiment [6] and in experiment [7] was “inactive” throughout. The Potency result in experiment [8] was “inactive”.

As for `CCC(C)O` (centres undefined), the Potency result in experiment [2], in experiment [3], in experiment [4], in experiment [5], in experiment [6] and in experiment [7] was “inactive” throughout. Further, the Potency entry in experiment [8] and in [9] was “inactive” each time.

Take `CCOC(=O)COC(=O)c1cc(Oc2ccc(C(F)(F)F)cc2Cl)ccc1[N+](=O)[O-]`: the Potency entry in [1], in [2], in experiment [3], in experiment [4], in experiment [5] and in [6] was “inactive” in each case. The Potency result in experiment [7] and in [8] was “inactive” throughout. The Potency in [9] is 24.5 µM (active).

For `COc1ccnc(CS(=O)c2nc3ccc(OC(F)F)cc3[nH]2)c1OC` (centres undefined), the Potency result in experiment [1], in experiment [2], in experiment [3], in [4], in experiment [5] and in experiment [6] was “inactive” in each case. In addition, the Potency result in experiment [7], in experiment [8] and in experiment [9] was “inactive” in each case.

Regarding `Cc1c(N)cccc1[N+](=O)[O-]`, the Potency entry in experiment [1], in experiment [2], in experiment [3], in experiment [4], in [5] and in experiment [6] was “inactive” each time. Moreover, the Potency result in experiment [7] and in experiment [8] was “inactive” each time.
